System: WHIM30 (cells of a triple-negative basal-like breast cancer xenograft)
Experiment: cell viability of combination (% of vehicle); higher = less cytotoxic
Conditions: 1 µM; 72 h; partner dose: 10 nM
Procedure: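 PDX cells were treated for 72 h with each drug at 1 µM plus carfilzomib (10 nM; 100 nM for WHIM2). Luciferase viability is expressed as percent of vehicle.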

| SMILES | cell viability of combination |
| --- | --- |
| CCCCCCCCOc1ccccc1C(=O)Nc1ccc(C(=O)OCC[N+](C)(CC)CC)cc1.[Br-] [Otilonium Bromide] + CC(C)C[C@H](NC(=O)[C@H](CCc1ccccc1)NC(=O)CN1CCOCC1)C(=O)N[C@@H](Cc1ccccc1)C(=O)N[C@@H](CC(C)C)C(=O)[C@@]1(C)CO1 [Carfilzomib] | 17.7 |
| COc1cccc2c1C(=O)c1c(O)c3c(c(O)c1C2=O)C[C@@](O)(C(C)=O)C[C@@H]3O[C@H]1C[C@H](N)[C@H](O)[C@H](C)O1.Cl [Daunorubicin HCl] + CC(C)C[C@H](NC(=O)[C@H](CCc1ccccc1)NC(=O)CN1CCOCC1)C(=O)N[C@@H](Cc1ccccc1)C(=O)N[C@@H](CC(C)C)C(=O)[C@@]1(C)CO1 [Carfilzomib] | 4.41 |
| CC(C)(C)NC(=O)C1CC2CCCCC2CN1CC(O)C(Cc1ccccc1)NC(=O)C(CC(N)=O)NC(=O)c1ccc2ccccc2n1.CS(=O)(=O)O (stereo not given) [Saquinavir mesylate] + CC(C)C[C@H](NC(=O)[C@H](CCc1ccccc1)NC(=O)CN1CCOCC1)C(=O)N[C@@H](Cc1ccccc1)C(=O)N[C@@H](CC(C)C)C(=O)[C@@]1(C)CO1 [Carfilzomib] | 22.9 |
| Clc1ccc(C(Cn2ccnc2)OCc2c(Cl)cccc2Cl)c(Cl)c1.O=[N+]([O-])O (stereo not given) [Isoconazole nitrate] + CC(C)C[C@H](NC(=O)[C@H](CCc1ccccc1)NC(=O)CN1CCOCC1)C(=O)N[C@@H](Cc1ccccc1)C(=O)N[C@@H](CC(C)C)C(=O)[C@@]1(C)CO1 [Carfilzomib] | 16.4 |
| Oc1c(Cl)cc(Cl)c2cccnc12 [Chloroxine] + CC(C)C[C@H](NC(=O)[C@H](CCc1ccccc1)NC(=O)CN1CCOCC1)C(=O)N[C@@H](Cc1ccccc1)C(=O)N[C@@H](CC(C)C)C(=O)[C@@]1(C)CO1 [Carfilzomib] | 19 |
| Nc1c(CC(=O)[O-])cccc1C(=O)c1ccccc1.O.[Na+] [Amfenac Sodium Monohydrate] + CC(C)C[C@H](NC(=O)[C@H](CCc1ccccc1)NC(=O)CN1CCOCC1)C(=O)N[C@@H](Cc1ccccc1)C(=O)N[C@@H](CC(C)C)C(=O)[C@@]1(C)CO1 [Carfilzomib] | 23.7 |
| COc1cc(C(=O)NS(=O)(=O)c2ccccc2C)ccc1Cc1cn(C)c2ccc(NC(=O)OC3CCCC3)cc12 [Zafirlukast] + CC(C)C[C@H](NC(=O)[C@H](CCc1ccccc1)NC(=O)CN1CCOCC1)C(=O)N[C@@H](Cc1ccccc1)C(=O)N[C@@H](CC(C)C)C(=O)[C@@]1(C)CO1 [Carfilzomib] | 17.9 |
| Cl.Cl.Fc1ccc(C(c2ccc(F)cc2)N2CCN(CC=Cc3ccccc3)CC2)cc1 [Flunarizine 2HCl] + CC(C)C[C@H](NC(=O)[C@H](CCc1ccccc1)NC(=O)CN1CCOCC1)C(=O)N[C@@H](Cc1ccccc1)C(=O)N[C@@H](CC(C)C)C(=O)[C@@]1(C)CO1 [Carfilzomib] | 15 |
| CNC(=O)c1cc(Oc2ccc(NC(=O)Nc3ccc(Cl)c(C(F)(F)F)c3)cc2)ccn1.Cc1ccc(S(=O)(=O)O)cc1 [Sorafenib Tosylate] + CC(C)C[C@H](NC(=O)[C@H](CCc1ccccc1)NC(=O)CN1CCOCC1)C(=O)N[C@@H](Cc1ccccc1)C(=O)N[C@@H](CC(C)C)C(=O)[C@@]1(C)CO1 [Carfilzomib] | 19.5 |
| CC(C)Nc1cc(-c2c[nH]c(C(=O)NC(CO)c3cccc(Cl)c3)c2)c(Cl)cn1 (stereo not given) + CC(C)C[C@H](NC(=O)[C@H](CCc1ccccc1)NC(=O)CN1CCOCC1)C(=O)N[C@@H](Cc1ccccc1)C(=O)N[C@@H](CC(C)C)C(=O)[C@@]1(C)CO1 [Carfilzomib] | 21.7 |
| CCCCc1oc2ccc(NS(C)(=O)=O)cc2c1C(=O)c1ccc(OCCCN(CCCC)CCCC)cc1.Cl [Dronedarone HCl] + CC(C)C[C@H](NC(=O)[C@H](CCc1ccccc1)NC(=O)CN1CCOCC1)C(=O)N[C@@H](Cc1ccccc1)C(=O)N[C@@H](CC(C)C)C(=O)[C@@]1(C)CO1 [Carfilzomib] | 12.7 |
| CC(O)C(=O)O.CC(O)C(=O)O.CN1CCN(c2ccc3c(c2)NC(=C2C(=O)N=c4cccc(F)c4=C2N)N3)CC1 [Dovitinib Dilactic acid] + CC(C)C[C@H](NC(=O)[C@H](CCc1ccccc1)NC(=O)CN1CCOCC1)C(=O)N[C@@H](Cc1ccccc1)C(=O)N[C@@H](CC(C)C)C(=O)[C@@]1(C)CO1 [Carfilzomib] | 32.1 |
| COC(=O)C1=C(C)NC(C)=C(C(=O)OCCN(C)Cc2ccccc2)C1c1cccc([N+](=O)[O-])c1.Cl (stereo not given) [Nicardipine HCl] + CC(C)C[C@H](NC(=O)[C@H](CCc1ccccc1)NC(=O)CN1CCOCC1)C(=O)N[C@@H](Cc1ccccc1)C(=O)N[C@@H](CC(C)C)C(=O)[C@@]1(C)CO1 [Carfilzomib] | 13.8 |
| O=C(O)CO.[NH2-].[NH2-].[Pt+2] [Nedaplatin] + CC(C)C[C@H](NC(=O)[C@H](CCc1ccccc1)NC(=O)CN1CCOCC1)C(=O)N[C@@H](Cc1ccccc1)C(=O)N[C@@H](CC(C)C)C(=O)[C@@]1(C)CO1 [Carfilzomib] | 16.4 |
| CO[C@H]1C[C@@H]2CC[C@@H](C)[C@@](O)(O2)C(=O)C(=O)N2CCCC[C@H]2C(=O)O[C@H]([C@H](C)C[C@@H]2CC[C@@H](O)[C@H](OC)C2)CC(=O)[C@H](C)/C=C(\C)[C@@H](O)[C@@H](OC)C(=O)[C@H](C)C[C@H](C)/C=C/C=C/C=C/1C [Rapamycin (Sirolimus)] + CC(C)C[C@H](NC(=O)[C@H](CCc1ccccc1)NC(=O)CN1CCOCC1)C(=O)N[C@@H](Cc1ccccc1)C(=O)N[C@@H](CC(C)C)C(=O)[C@@]1(C)CO1 [Carfilzomib] | 25.8 |
| C=C1C(=CC=C2CCCC3(C)C2CCC3C(C)CCCC(C)C)CC(O)CC1O (stereo not given) [Alfacalcidol] + CC(C)C[C@H](NC(=O)[C@H](CCc1ccccc1)NC(=O)CN1CCOCC1)C(=O)N[C@@H](Cc1ccccc1)C(=O)N[C@@H](CC(C)C)C(=O)[C@@]1(C)CO1 [Carfilzomib] | 16.6 |
| CO[C@H]1/C=C/O[C@@]2(C)Oc3c(C)c(O)c4c(O)c(c(/C=N/N5CCN(C6CCCC6)CC5)c(O)c4c3C2=O)NC(=O)/C(C)=C\C=C\[C@H](C)[C@H](O)[C@@H](C)[C@@H](O)[C@@H](C)[C@H](OC(C)=O)[C@@H]1C [Rifapentine] + CC(C)C[C@H](NC(=O)[C@H](CCc1ccccc1)NC(=O)CN1CCOCC1)C(=O)N[C@@H](Cc1ccccc1)C(=O)N[C@@H](CC(C)C)C(=O)[C@@]1(C)CO1 [Carfilzomib] | 21.9 |
| Cc1ccc(C(=O)N(CCCN)C(c2nc3cc(Cl)ccc3c(=O)n2Cc2ccccc2)C(C)C)cc1 (stereo not given) + CC(C)C[C@H](NC(=O)[C@H](CCc1ccccc1)NC(=O)CN1CCOCC1)C(=O)N[C@@H](Cc1ccccc1)C(=O)N[C@@H](CC(C)C)C(=O)[C@@]1(C)CO1 [Carfilzomib] | 19.6 |
| CC(NCCCc1cccc(C(F)(F)F)c1)c1cccc2ccccc12.Cl (stereo not given) [Cinacalcet HCl] + CC(C)C[C@H](NC(=O)[C@H](CCc1ccccc1)NC(=O)CN1CCOCC1)C(=O)N[C@@H](Cc1ccccc1)C(=O)N[C@@H](CC(C)C)C(=O)[C@@]1(C)CO1 [Carfilzomib] | 18.6 |
| CC(CCC(=O)O)C1CCC2C3CCC4CC(O)CCC4(C)C3CCC12C (stereo not given) [Lithocholic Acid] + CC(C)C[C@H](NC(=O)[C@H](CCc1ccccc1)NC(=O)CN1CCOCC1)C(=O)N[C@@H](Cc1ccccc1)C(=O)N[C@@H](CC(C)C)C(=O)[C@@]1(C)CO1 [Carfilzomib] | 21.6 |
